# Where “and” joins values, the source holds several entries; their conditions need not be identical. Identical values can stand only once. Results filed as inconclusive are left out. Entries that show only a call come without a potency. Calls of active or inactive are those of the source. Unless noted, calls follow the shape of the dose curve; as a rule, active = well fitted curve in the direction sought with a large enough effect in the repeat runs; inconclusive = weak or mixed curves; inactive = no such curve, though single readings can be large; an effect the other way counts as inactive or inconclusive.
# What was measured:
# [1] = target: Estrogen receptor beta (Homo sapiens) (UniProt Q92731); assay: qHTS assay to identify small molecule antagonists of the estrogen receptor beta (ER-beta) signaling pathway (AID 1259378; active = well fitted inhibition curve with a large enough effect in the signal ratio in the repeat runs, not every such curve was filed as active; the % refers to the signal ratio; also: potency is read from the fitted curve at half-maximal effect)
# Chain of Estrogen receptor beta (Homo sapiens) (Q92731 whole entry, looked up): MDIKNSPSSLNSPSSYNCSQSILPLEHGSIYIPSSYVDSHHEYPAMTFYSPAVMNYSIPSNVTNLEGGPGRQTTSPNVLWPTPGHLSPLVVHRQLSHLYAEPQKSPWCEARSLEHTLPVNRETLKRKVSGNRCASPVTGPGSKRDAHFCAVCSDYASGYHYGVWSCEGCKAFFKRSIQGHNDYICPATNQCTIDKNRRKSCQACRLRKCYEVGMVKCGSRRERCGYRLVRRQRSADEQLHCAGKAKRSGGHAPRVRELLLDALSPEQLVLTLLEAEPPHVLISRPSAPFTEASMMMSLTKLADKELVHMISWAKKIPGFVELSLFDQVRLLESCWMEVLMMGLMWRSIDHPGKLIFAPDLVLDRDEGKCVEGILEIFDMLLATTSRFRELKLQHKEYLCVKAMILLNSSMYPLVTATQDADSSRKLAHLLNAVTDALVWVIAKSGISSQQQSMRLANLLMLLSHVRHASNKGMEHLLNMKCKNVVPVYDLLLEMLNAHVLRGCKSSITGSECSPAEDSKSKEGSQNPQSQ
# Procedure, shortened: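 Antagonist mode: compounds added to beta-lactamase reporter HEK293T ER-beta-UAS cells stimulated with E2 (1nM final), 16 hr at 37C. LiveBLAzer B/G FRET substrate, 2 hours room temperature, fluorescence read-out.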
# [2] = qHTS assay to identify small molecule agonists of the androgen receptor (AR) signaling pathway in the presence of an antagonist - cell viability counter screen (AID 1259379); also: nearly all actives have a fitted effect of over 25% in size; also: potency is read from the fitted curve at half-maximal effect
# Procedure, shortened: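 Cytotoxicity counter-screen run in the same wells as the nilutamide-challenged (3.0 µM final) AR agonist assay in MDA-kb2 cells. Compounds tested at 15 concentrations for 16 h, 37 °C without CO2; CellTiter-Fluor fluorescence read.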
# [3] = qHTS assay to identify small molecule agonists of the estrogen receptor beta (ER-beta) signaling pathway - cell viability counter screen (AID 1259380); also: nearly all actives have a fitted effect of over 30% in size; also: potency is read from the fitted curve at half-maximal effect
# Procedure, shortened: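 Cell viability counter screen: CellTiter-Glo luminescence (30 min, room temperature) measured in the same wells as the beta-lactamase readout, after 16 hr compound exposure at 37C of ER-beta-bla HEK293T cells in 2% charcoal-stripped FBS medium.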
# [4] = target: Androgen receptor (Homo sapiens) (UniProt P10275); assay: qHTS assay to identify small molecule agonists of the androgen receptor (AR) signaling pathway in the presence of an antagonist (AID 1259381; calls by dose curve; also: nearly all actives have a fitted effect of over 15% in size; also: potency is read from the fitted curve at half-maximal effect)
# Chain of Androgen receptor (Homo sapiens) (P10275 whole entry, looked up): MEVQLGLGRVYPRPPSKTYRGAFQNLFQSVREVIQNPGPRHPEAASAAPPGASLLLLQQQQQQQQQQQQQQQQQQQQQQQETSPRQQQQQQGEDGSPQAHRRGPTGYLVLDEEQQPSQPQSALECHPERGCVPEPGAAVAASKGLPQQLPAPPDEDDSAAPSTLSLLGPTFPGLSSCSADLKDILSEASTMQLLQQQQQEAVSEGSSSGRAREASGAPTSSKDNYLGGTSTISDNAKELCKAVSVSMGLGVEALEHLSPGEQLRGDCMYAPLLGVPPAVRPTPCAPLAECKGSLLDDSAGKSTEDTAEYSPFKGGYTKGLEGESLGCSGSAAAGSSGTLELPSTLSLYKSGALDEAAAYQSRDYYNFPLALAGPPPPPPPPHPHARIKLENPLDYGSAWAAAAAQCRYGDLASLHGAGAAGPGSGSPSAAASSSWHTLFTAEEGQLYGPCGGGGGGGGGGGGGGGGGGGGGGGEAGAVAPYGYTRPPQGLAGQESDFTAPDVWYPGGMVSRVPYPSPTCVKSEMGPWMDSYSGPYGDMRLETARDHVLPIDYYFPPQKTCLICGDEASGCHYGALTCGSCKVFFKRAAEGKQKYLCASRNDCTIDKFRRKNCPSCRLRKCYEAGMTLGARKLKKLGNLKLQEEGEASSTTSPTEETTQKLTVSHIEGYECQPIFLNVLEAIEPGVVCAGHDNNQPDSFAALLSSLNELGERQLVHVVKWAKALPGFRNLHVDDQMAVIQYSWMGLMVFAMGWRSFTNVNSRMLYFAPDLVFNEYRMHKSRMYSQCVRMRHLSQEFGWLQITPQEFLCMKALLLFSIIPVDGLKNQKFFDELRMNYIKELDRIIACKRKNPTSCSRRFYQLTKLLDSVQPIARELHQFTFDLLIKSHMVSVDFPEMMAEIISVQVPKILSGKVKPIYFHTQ
# Procedure, shortened: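 Agonist-mode confirmation run against 3.0 uM final nilutamide: compounds titrated at 15 concentrations onto MDA-kb2 MMTV-luciferase reporter cells. Luminescence measured with ONE-Glo following 16 hr incubation, 37C, 0% CO2.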
# [5] = qHTS assay to identify small molecule antagonists of the estrogen receptor beta (ER-beta) signaling pathway - cell viability counter screen (AID 1259382); also: nearly all actives have a fitted effect of over 55% in size; also: potency is read from the fitted curve at half-maximal effect
# Procedure, shortened: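 Cytotoxicity was measured in the same wells by CellTiter-Glo luminescence after 30 min at room temperature. Cells were ER-beta-bla HEK293T in charcoal-stripped serum, given compound together with 1 nM E2 and incubated 16 h at 37C.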
# [6] = target: Estrogen receptor (Homo sapiens) (UniProt P03372); assay: qHTS assay to identify small molecule agonists of the estrogen receptor alpha (ER-alpha) signaling pathway in the presence of an antagonist (AID 1259383; calls by dose curve; also: nearly all actives have a fitted effect of over 15% in size; also: potency is read from the fitted curve at half-maximal effect; as to activation: top concentration of the series differs between compounds)
# Chain of Estrogen receptor (Homo sapiens) (P03372 whole entry, looked up): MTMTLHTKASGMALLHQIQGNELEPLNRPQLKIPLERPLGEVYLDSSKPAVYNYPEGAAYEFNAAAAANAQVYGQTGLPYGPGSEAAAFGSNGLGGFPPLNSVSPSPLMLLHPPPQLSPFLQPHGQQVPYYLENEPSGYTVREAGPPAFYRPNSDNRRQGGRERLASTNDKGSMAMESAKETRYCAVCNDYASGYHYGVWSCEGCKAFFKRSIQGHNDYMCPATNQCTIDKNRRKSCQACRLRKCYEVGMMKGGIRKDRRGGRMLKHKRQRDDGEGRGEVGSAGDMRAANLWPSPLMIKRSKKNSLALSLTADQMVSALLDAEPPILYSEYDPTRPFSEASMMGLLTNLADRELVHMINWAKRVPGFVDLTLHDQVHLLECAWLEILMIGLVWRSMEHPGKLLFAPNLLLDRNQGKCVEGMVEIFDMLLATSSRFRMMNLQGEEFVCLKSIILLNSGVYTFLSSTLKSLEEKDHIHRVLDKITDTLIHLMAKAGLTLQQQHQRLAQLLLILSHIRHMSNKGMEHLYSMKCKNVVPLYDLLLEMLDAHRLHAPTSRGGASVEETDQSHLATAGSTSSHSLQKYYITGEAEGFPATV
# Procedure, shortened: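 Agonist-mode confirmation run in the presence of 10.0nM (final) ICI-182,780 antagonist. The reporter was ERE-driven luciferase in VM7Luc4E2 cells, grown in charcoal-stripped serum. Cells were exposed to 15-concentration compound series for 22hr, then ONE-Glo luminescence was read.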
# [7] = target: Progesterone receptor (Homo sapiens) (UniProt P06401); assay: qHTS assay to identify small molecule agonists of the progesterone receptor (PR) signaling pathway (AID 1346784; calls by dose curve; also: nearly all actives have a fitted effect of over 30% in size; also: potency is read from the fitted curve at half-maximal effect)
# Chain of Progesterone receptor (Homo sapiens) (P06401 whole entry, looked up): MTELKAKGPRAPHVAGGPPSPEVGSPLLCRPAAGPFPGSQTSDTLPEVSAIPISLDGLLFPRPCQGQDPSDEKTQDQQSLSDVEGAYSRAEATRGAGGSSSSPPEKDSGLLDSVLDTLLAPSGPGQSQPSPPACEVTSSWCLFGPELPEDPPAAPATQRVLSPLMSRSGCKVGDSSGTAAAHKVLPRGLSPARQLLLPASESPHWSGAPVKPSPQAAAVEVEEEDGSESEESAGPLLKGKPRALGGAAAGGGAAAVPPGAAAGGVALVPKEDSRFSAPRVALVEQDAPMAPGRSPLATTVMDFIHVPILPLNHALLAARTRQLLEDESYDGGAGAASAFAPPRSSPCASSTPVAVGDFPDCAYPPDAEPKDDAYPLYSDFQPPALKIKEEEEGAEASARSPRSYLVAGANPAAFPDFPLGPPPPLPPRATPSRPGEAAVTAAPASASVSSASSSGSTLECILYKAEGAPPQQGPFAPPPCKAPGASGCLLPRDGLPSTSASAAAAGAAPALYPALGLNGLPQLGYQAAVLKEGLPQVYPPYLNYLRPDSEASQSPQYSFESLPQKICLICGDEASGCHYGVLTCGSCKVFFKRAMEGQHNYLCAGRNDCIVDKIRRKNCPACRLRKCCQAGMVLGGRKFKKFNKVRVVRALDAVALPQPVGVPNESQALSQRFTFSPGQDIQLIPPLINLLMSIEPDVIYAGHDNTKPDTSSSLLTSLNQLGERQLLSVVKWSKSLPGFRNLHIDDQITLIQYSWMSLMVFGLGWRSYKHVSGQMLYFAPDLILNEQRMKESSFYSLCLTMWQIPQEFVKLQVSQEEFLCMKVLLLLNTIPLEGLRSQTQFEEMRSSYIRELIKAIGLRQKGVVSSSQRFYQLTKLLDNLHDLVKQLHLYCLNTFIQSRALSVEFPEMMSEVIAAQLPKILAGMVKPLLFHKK
# Procedure, shortened: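 PR-UAS-bla HEK 293T cells (beta-lactamase reporter under UAS) in 2% charcoal-stripped FBS, dosed with 23 nL compound after 6 hr, incubated 16hr at 37C. LiveBLAzer B/G FRET substrate added, fluorescence read after 2 hours.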
# [8] = target: Progesterone receptor (Homo sapiens) (UniProt P06401); assay: qHTS assay to identify small molecule antagonists of the progesterone receptor (PR) signaling pathway (AID 1346795; active = well fitted inhibition curve with a large enough effect in the signal ratio in the repeat runs, not every such curve was filed as active; the % refers to the signal ratio; also: potency is read from the fitted curve at half-maximal effect)
# Procedure, shortened: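 PR-UAS-bla HEK293T cells with beta-lactamase reporter under UAS control, in 2% charcoal-stripped FBS, treated with compounds plus 1 nM promegestone (R5020, final) for 16 hr at 37C. Read-out: FRET beta-lactamase substrate fluorescence after 2 hr at room temperature.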
# [9] = qHTS assay to identify small molecule antagonists of the progesterone receptor (PR) signaling pathway - cell viability counter screen (AID 1346798); also: nearly all actives have a fitted effect of over 50% in size; also: potency is read from the fitted curve at half-maximal effect
# Procedure, shortened: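 PR-UAS-bla HEK293T cells, 3,000/well in 2% charcoal-stripped FBS medium, dosed with compounds plus R5020 agonist and incubated 16 h at 37C. Viability then measured in the same wells by CellTiter-Glo luminescence after 30 min at RT.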
# [10] = qHTS assay to identify small molecule agonists of the progesterone receptor (PR) signaling pathway - cell viability counter screen (AID 1346799; calls by dose curve; also: nearly all actives have a fitted effect of over 45% in size; also: potency is read from the fitted curve at half-maximal effect)
# Procedure, shortened: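 Counter screen in the PR-UAS-bla HEK293T wells (2% charcoal-stripped FBS, 16 h compound exposure at 37 C) after the bla read. CellTiter-Glo added, 30 min at room temperature, luminescence read as cell viability.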
# [11] = qHTS assay to identify small molecule antagonists of the TGF-beta/Smad signaling pathway - cell viability counter screen (AID 1346824); also: nearly all actives have a fitted effect of over 50% in size; also: potency is read from the fitted curve at half-maximal effect
# Procedure, shortened: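 Cytotoxicity counter-screen run in the same wells as the beta-lactamase Smad reporter read: CellTiter-Glo luminescence after 30 min at room temperature. HEK 293T SBE-bla cells had 5 hr compound exposure at 37 C with TGF-beta1 (0.25 ng/mL stock).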
# [12] = qHTS assay to identify small molecule agonists of the TGF-beta/Smad signaling pathway - cell viability counter screen (AID 1346829); also: nearly all actives have a fitted effect of over 45% in size; also: potency is read from the fitted curve at half-maximal effect
# Procedure, shortened: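 Same-well cytotoxicity: CellTiter-Glo added after the 2 hr room-temperature beta-lactamase substrate step, luminescence measured 30 min later; cells had 5 hr of compound at 37 C.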
# [13] = qHTS assay to identify small molecule agonists of the TGF-beta/Smad signaling pathway (AID 1346859; active = well fitted activation curve with a large enough effect in the signal ratio in the repeat runs, not every such curve was filed as active; the % refers to the signal ratio; also: series mostly up to about 77 µM)
# Procedure, shortened: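 SBE-bla HEK293T cells plated overnight, then compound exposure for 5 h at 37 C. Beta-lactamase reporter read with LiveBLAzer B/G FRET substrate after 2 h at room temperature, fluorescence at 405 nm excitation, 460/530 nm emission.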
# [14] = target: Thyrotropin-releasing hormone receptor (Homo sapiens) (UniProt P34981); assay: qHTS assay to identify small molecule antagonists of the thyrotropin-releasing hormone receptor (TRHR) signaling pathway (AID 1346877; active = well fitted inhibition curve with a large enough effect in the repeat runs, not every such curve was filed as active; also: potency is read from the fitted curve at half-maximal effect)
# Chain of Thyrotropin-releasing hormone receptor (Homo sapiens) (P34981 whole entry, looked up): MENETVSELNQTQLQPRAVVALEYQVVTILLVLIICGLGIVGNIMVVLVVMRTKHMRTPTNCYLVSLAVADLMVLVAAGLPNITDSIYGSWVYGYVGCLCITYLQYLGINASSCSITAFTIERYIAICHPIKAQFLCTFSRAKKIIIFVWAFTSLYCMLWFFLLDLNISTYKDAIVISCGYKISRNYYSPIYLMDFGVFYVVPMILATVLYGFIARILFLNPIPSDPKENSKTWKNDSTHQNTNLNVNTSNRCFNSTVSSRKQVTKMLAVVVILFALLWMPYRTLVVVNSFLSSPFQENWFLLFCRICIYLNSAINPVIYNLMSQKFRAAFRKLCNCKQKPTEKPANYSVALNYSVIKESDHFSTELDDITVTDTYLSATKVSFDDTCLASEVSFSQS
# Procedure, shortened: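 Antagonist mode: after a 5 min room-temperature compound exposure, cells were stimulated with 1 nM (final) TRH. Dye-loaded TRHR-HEK293 cells were used, and calcium-dependent fluorescence was followed for 3 min, with 15-point titrations run in triplicate.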
# [15] = target: Thyrotropin-releasing hormone receptor (Homo sapiens) (UniProt P34981); assay: qHTS assay to identify small molecule agonists of the thyrotropin-releasing hormone receptor (TRHR) signaling pathway (AID 1346891; calls by dose curve; also: series mostly up to about 58 µM)
# Procedure, shortened: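 HEK293 cells expressing TRHR plated 18 h at 37 C/5% CO2, calcium dye-loaded 2 h at 37 C, then compound added (agonist mode); kinetic calcium fluorescence read 3 min at 1 s intervals; 15 concentrations in triplicate.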
# [16] = qHTS assay to identify small molecule agonists or antagonists of the thyroid stimulating hormone receptor (TSHR) signaling pathway - wild type cell line counter screen (AID 1259384; calls by dose curve)
# Procedure, shortened: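 Counter screen in untransfected Hek293: compounds (15-point titration, triplicate) plus phosphodiesterase inhibitor Ro20-1724 added after 18 h plating; 30 min RT. Intracellular cAMP via competitive d2/cryptate immunoassay, 1 h incubation.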
# [17] = target: Thyrotropin receptor (Homo sapiens) (UniProt P16473); assay: qHTS assay to identify small molecule antagonists of the thyroid stimulating hormone receptor (TSHR) signaling pathway (AID 1259385; calls by dose curve; also: nearly all actives have a fitted effect of over 20% in size; also: potency is read from the fitted curve at half-maximal effect)
# Chain of Thyrotropin receptor (Homo sapiens) (P16473 whole entry, looked up): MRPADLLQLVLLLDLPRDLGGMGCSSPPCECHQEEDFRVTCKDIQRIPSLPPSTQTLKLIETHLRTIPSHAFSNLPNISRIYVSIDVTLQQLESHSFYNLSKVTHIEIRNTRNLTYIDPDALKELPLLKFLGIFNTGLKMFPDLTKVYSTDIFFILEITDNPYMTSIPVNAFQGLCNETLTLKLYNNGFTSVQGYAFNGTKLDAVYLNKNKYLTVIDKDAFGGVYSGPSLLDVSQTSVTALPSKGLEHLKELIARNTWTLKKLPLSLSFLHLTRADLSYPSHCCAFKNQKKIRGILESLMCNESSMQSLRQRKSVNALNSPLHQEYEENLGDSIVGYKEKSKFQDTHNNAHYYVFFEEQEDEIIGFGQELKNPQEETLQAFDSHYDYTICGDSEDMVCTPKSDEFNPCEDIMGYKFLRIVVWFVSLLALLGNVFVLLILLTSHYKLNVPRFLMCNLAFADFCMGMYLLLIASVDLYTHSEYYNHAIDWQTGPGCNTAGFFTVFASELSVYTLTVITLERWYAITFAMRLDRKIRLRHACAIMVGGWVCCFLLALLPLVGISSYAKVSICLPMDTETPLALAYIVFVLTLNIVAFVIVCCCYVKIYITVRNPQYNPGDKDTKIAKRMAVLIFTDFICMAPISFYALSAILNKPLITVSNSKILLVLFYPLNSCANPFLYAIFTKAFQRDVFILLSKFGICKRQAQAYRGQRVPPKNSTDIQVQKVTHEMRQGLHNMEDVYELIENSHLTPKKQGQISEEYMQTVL
# Procedure, shortened: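 Antagonist mode: compound-treated TSHR-expressing HEK293 cells were stimulated with 1.5 ng/mL TSH (final) in presence of Ro20-1724 for 30 min at RT. HTRF cAMP detection after 1 h; each compound tested at 15 concentrations, triplicate.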
# [18] = qHTS assay to identify small molecule agonists of the estrogen receptor alpha (ER-alpha) signaling pathway in the presence of an antagonist - cell viability counter screen (AID 1259386); also: nearly all actives have a fitted effect of over 30% in size; also: potency is read from the fitted curve at half-maximal effect
# Procedure, shortened: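 Compounds tested at 15 concentrations for 22 h at 37C alongside 10.0nM (final) ICI-182,780 antagonist, in VM7Luc4E2 cells grown in phenol red-free, charcoal-stripped medium. Viability read by CellTiter-Fluor fluorescence after 1 h reagent incubation.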
# [19] = Human pregnane X receptor (PXR) small molecule agonists, qHTS cell viability counter screen (AID 1346977); also: nearly all actives have a fitted effect of over 50% in size; also: potency is read from the fitted curve at half-maximal effect
# Procedure, shortened: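 PXR-Luc HepG2 cells (2,000/well, 5% charcoal-stripped FBS) preincubated 5 hr, then exposed to compounds 24 hr at 37 C. Viability read in the same wells by CellTiter-Fluor fluorescence, reagent added at 23 hr, 1 hr incubation.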
Compound,Potency [1],Potency [2],Potency [3],Potency [4],Potency [5],Potency [6],Potency [7],Potency [8],Potency [9],Potency [10],Potency [11],Potency [12],outcome [13],Potency [14],Potency [15],outcome [16],Potency [17],Potency [18],Potency [19]
ClC1=C(Cl)C2(Cl)C3C(Cl)C(Cl)CC3C1(Cl)C2(Cl)Cl (stereo unspecified),12.2 µM (active) and 27.3 µM (active),inactive,43.1 µM (active) and 61.1 µM (active),inactive,inactive,inactive,inactive,4.31 µM (active) and 21.7 µM (active),inactive,48.4 µM (active) and 61.1 µM (active),inactive,48.8 µM (active),inactive,inactive,inactive,–,–,–,–
O=[N+]([O-])c1cc([N+](=O)[O-])c2ccccc2c1,–,inactive,inactive,inactive,inactive,–,inactive,–,–,–,inactive,–,–,inactive,inactive,inactive,inactive,–,–
CCCCCCCCCC[N+](C)(C)CCCCCCCCCC,–,54.5 µM (active),15.4 µM (active),–,17.2 µM (active),inactive,–,–,19.3 µM (active),8.63 µM (active),43.6 µM (active),–,–,–,inactive,inactive,–,68.6 µM (active),27.3 µM (active)
CC(=O)[O-].CC(=O)[O-].O.O.[Cd+2],–,inactive,60.3 µM (active),–,53.7 µM (active),–,–,0.603 µM (active),19.1 µM (active),15.1 µM (active),–,inactive,inactive,–,–,–,–,60.3 µM (active),8.51 µM (active)
Cc1cc(SCc2sc(-c3ccc(C(F)(F)F)c(F)c3)nc2C)ccc1OCC(=O)O,–,inactive,15.4 µM (active),–,13.7 µM (active),inactive,inactive,17.2 µM (active),19.3 µM (active),8.63 µM (active),inactive,inactive,–,inactive,inactive,–,–,inactive,–
C[C@]12CC[C@H](O)C[C@H]1CC[C@@H]1[C@@H]2C[C@@H](O)[C@]2(C)[C@@H](C3=CC(=O)OC3)CC[C@]12O,–,inactive,1.09 µM (active),2.73 µM (active),0.77 µM (active),–,inactive,–,1.72 µM (active),1.54 µM (active),–,–,–,inactive,inactive,inactive,–,inactive,–
COC12CC[C@@]3(C[C@@H]1C(C)(O)C(C)(C)C)[C@H]1Cc4ccc(O)c5c4[C@@]3(CCN1CC1CC1)[C@H]2O5 (stereo partly specified),–,60.7 µM (active),27.1 µM (active),–,54.1 µM (active),inactive,–,–,43 µM (active),38.3 µM (active),48.6 µM (active),38.6 µM (active),inactive,–,–,inactive,inactive,60.7 µM (active),54.1 µM (active)
C=CCOC(N)=O,–,inactive,inactive,–,inactive,–,inactive,inactive,inactive,inactive,inactive,inactive,inactive,inactive,inactive,inactive,inactive,inactive,inactive
CCC[CH2][Sn]([CH2]CCC)([CH2]CCC)[O]C(=O)c1ccccc1,–,1.72 µM (active),1.54 µM (active),–,1.93 µM (active),inactive,–,–,2.17 µM (active),2.43 µM (active),3.47 µM (active),2.45 µM (active),–,–,–,–,17.2 µM (active),10.9 µM (active),1.22 µM (active)
CN(C)S(=O)(=O)N(SC(F)(Cl)Cl)c1ccccc1,–,30.6 µM (active),38.6 µM (active),–,54.5 µM (active),–,–,48.6 µM (active),61.1 µM (active),–,–,–,inactive,12 µM (active),inactive,inactive,–,inactive,24.3 µM (active)
COc1ccc([N+](=O)[O-])cc1O,–,inactive,inactive,inactive,–,inactive,inactive,inactive,–,inactive,inactive,inactive,inactive,inactive,inactive,inactive,inactive,inactive,inactive
O=C(Cl)c1ccc(Cl)cc1,–,inactive,inactive,inactive,–,inactive,inactive,–,inactive,inactive,inactive,–,inactive,–,–,inactive,inactive,inactive,inactive
Cl/C=C\CCl,–,inactive,inactive,–,inactive,–,inactive,inactive,inactive,inactive,inactive,inactive,inactive,–,–,inactive,inactive,inactive,inactive
BrC(Br)Br,–,inactive,inactive,–,inactive,–,7.7 µM (active),inactive,inactive,–,inactive,inactive,inactive,–,–,inactive,inactive,inactive,inactive
Oc1ccccc1Br,–,inactive,inactive,–,inactive,inactive,inactive,inactive,inactive,inactive,inactive,inactive,inactive,–,–,–,–,inactive,inactive
Oc1ccc(C2(c3ccc(O)cc3)CCCCC2)cc1,–,inactive,57.9 µM (active),–,57.9 µM (active),14.5 µM (active),–,–,–,–,inactive,inactive,inactive,inactive,inactive,inactive,–,–,57.9 µM (active)
